Measurements taken from PubChem BioAssay (Tox21).
Unmarked numbers belong to inactive results. Activity calls are given as the source filed them. The call rests on the fitted dose curve.

Experiment: qHTS assay to identify small molecule agonists of the sonic hedgehog signaling (Shh) pathway (AID 1259368); further: nearly all actives have a fitted effect of over 15% in size;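 on activity change: NIH/3T3-derived 3T3Gli1-Luc cells carrying a stable Gli1-driven firefly luciferase reporter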
Conditions: NIH/3T3 Gli1-Luc reporter, luciferase, 24 h; series mostly up to 92.4 µM; activity change: at the top concentration
Source text: National Center for Advancing Translational Sciences [NCATS]
NIH Chemical Genomics Center [NCGC]
U.S. Environmental Protection Agency [EPA]
National Institutes of Environmental Health Sciences [NIEHS]
National Toxicology Program [NTP]
The sonic hedgehog (Shh) pathway is essential for normal embryonic development. Dysregulation of the Shh pathway can cause severe developmental defects in organs. Therefore chemicals that interfere with the pathway are potential developmental toxicants. A cell line designated 3T3Gli1-Luc (DMB/OARSA/CFSAN/FDA, Laurel, MD), a NIH/3T3 derived clone containing stably integrated Gli1-Luc reporter is used to detect chemical interference of the Shh pathway, by changes in the expression of the firefly Luc gene under the control of the Gli1 transcriptional response element. This cell line was used to screen Tox21 libraries for identifying and prioritizing the potential developmental toxicants that interfere Shh pathway.
3T3 Gli1-Luc cells were dispensed at 2,000 per well in 5uL of culture medium into white solid bottom 1536-well plates (Greiner Bio-One, Monroe, NC) using a Multidrop Combi (Thermo Scientific, Waltham, MA) dispenser. The assay plates were incubated at 37 C and 5% CO2 for 4hr, and then 23nL of compounds dissolved in DMSO and positive control were transferred using a Pintool station (Wako, San Diego, CA). The assay plates were incubated at 37C and 5% CO2 for 24hr. For luciferase read, 4uL of Amplite Luciferase reporter gene assay reagent (AAT Bioquest, Inc. Sunnyvale, CA) was added to each well of the assay plates using Flying Reagent Dispenser (FRD, Aurora Discovery, San Diego, CA) and incubated at room temperature for 30min. The luminescence signal was measured using a ViewLux plate reader (Perkin Elmer, Shelton, CT).
On the % scale 0 is the no-effect control and ±100 the full control effect; potency means the concentration at half of the fitted maximal effect.

| SMILES | activity change | Potency |
| --- | --- | --- |
| Cc1cc(=O)[nH]c(=O)[nH]1 | 0.213% | – |
| CCCCCCOc1cc(C)c(O)c(C)c1C | -10.8% | – |
| CC(C(O)c1ccccc1)N(C)CCOC(c1ccccc1)c1ccccc1 (stereo not given) | -6.37% [at 42.5 µM, hits give high values] | – |
| Cc1cc(C)c(C=O)c(C)c1 | -1.75% | – |
| CC=O | -9.95% | – |
| CN(C)c1ccc(N=Nc2ccccc2C(=O)O)cc1 | -12.7% | – |
| Cc1nc(Nc2ncc(C(=O)Nc3c(C)cccc3Cl)s2)cc(N2CCN(CCO)CC2)n1 | -6.21% [at 42.5 µM, hits give high values] | – |
| COC(=O)CC(C)CCC=C(C)C (stereo not given) | -6.67% | – |
| Cc1cc(Nc2ccc(O)cc2)ccc1N | -13.5% | – |
| CCCCOc1ccc(C(=O)CCN2CCCCC2)cc1 | -0.877% [at 42.5 µM, hits give high values] | – |
| O=C(Oc1ccccc1)c1cccc(C(=O)Oc2ccccc2)c1 | – | 2.29 µM (active) |
| O=C(NO)c1ccccc1 | 0.873% | – |
| CN(C)c1ccc(N=NS(=O)(=O)O)cc1 | – | 16.2 µM (active) |
| CC1(C)COCN1 | -1.25% | – |
| CCOB(OCC)OCC | 0.205% | – |
| COc1ccccc1OCCNCC(O)COc1cccc2[nH]c3ccccc3c12 (stereo not given) | -6.16% [at 42.5 µM, hits give high values] | – |
| CCCCN(CCCC)CCC(O)c1cc2c(Cl)cc(Cl)cc2c2cc(C(F)(F)F)ccc12 (stereo not given) | 0.63% [at 42.5 µM, hits give high values] | – |
| N#CSCSc1nc2ccccc2s1 | -12.5% | – |
| CC(C)N=C(N)/N=C(\N)Nc1ccc(Cl)cc1 | -3.34% [at 42.5 µM, hits give high values] | – |
| C=C(c1ccc(C(=O)O)cc1)c1cc2c(cc1C)C(C)(C)CCC2(C)C | – | inactive |

| SMILES | activity change | Potency |
| --- | --- | --- |
| c1ccc(Nc2cccc3ccccc23)cc1 | – | inactive |
| c1ccc(Sc2ccccc2)cc1 | -2.35% | – |
| CC(C)(C)c1cc(/C=C2\SC(=N)NC2=O)cc(C(C)(C)C)c1O | -7.01% | – |
| Brc1ccccc1-c1ccccc1 | 1.06% | – |
| CC1=CCC(=O)O1 | 0.606% | – |
| COc1cccc(CCc2ccccc2OCC(CN(C)C)OC(=O)CCC(=O)O)c1 (stereo not given) | -3.43% [at 42.5 µM, hits give high values] | – |
| CCN1CCN(c2cc(-c3ccc(F)cc3)c3c(n2)CCCCCC3)CC1 | -0.431% [at 18.9 µM, hits give high values] | – |
| C=C1C(C)(C)[C@@]2(Cl)C(Cl)[C@]1(Cl)C(Cl)(Cl)C2(Cl)Cl (stereo not given in full) | -6.63% | – |
| COC(=O)[C@]1(C)CCC[C@@]2(C)[C@H]1CC=C1C=C(C(C)C)CC[C@@H]12 | 0.342% | – |
| CC(C)c1ccc(O)c(C(C)C)c1 | -0.333% | – |
| COc1cc(C(C)C)c2c(c1)S(=O)(=O)N(COc1cc(=O)n3cccc(OCCN4CCCCC4)c3n1)C2=O | 1.72% [at 18.9 µM, hits give high values] | – |
| NC(=O)c1nc(-c2cccc(-c3cc(F)ccc3OCC(F)(F)C(F)(F)F)c2)n[nH]1 | -2.66% | – |
| CCc1ccc(C)nc1 | -1.43% | – |
| Oc1c(Br)cc(Br)c2cccnc12 | -1.14% [at 42.5 µM, hits give high values] | – |
| O=C(O)Cc1ccc(OCCNC[C@H](O)c2ccccc2)cc1 | -2.04% [at 42.5 µM, hits give high values] | – |
| OCCCS | 0.78% | – |
| O=C1NC2CCCCN2C12CCN(CCCN1c3ccccc3CCc3ccc(Cl)cc31)CC2 (stereo not given) | -6.36% [at 42.5 µM, hits give high values] | – |
| CC(C)=C1CC[C@@H](C)CC1=O | 0.386% | – |
| CCOC(OCC)C(=O)c1ccccc1 | -1.33% | – |
| CCCCCCCC/C=C\CCCCCCCC(=O)N(C)CC(=O)O | 1.99% | – |
